Source: publication PMC4336329 (PLoS ONE, 2015)
The whole screen tested about 310,000 compounds, of which about 14,000 (4.5%) showed an effect of 50% or more. The effect is printed as a negative number. The list comes from a sample in which strong results are over-represented; it also holds similar structures and randomly drawn compounds.

What follows are molecules tested against human ether-à-go-go-related gene (hERG) potassium channel (human, UniProt Q12809) (assay: primary screen, population patch clamp on CHO cells stably expressing hERG; higher = less effect of the substance).
human ether-à-go-go-related gene (hERG) potassium channel, sequence (Q12809 whole entry, looked up): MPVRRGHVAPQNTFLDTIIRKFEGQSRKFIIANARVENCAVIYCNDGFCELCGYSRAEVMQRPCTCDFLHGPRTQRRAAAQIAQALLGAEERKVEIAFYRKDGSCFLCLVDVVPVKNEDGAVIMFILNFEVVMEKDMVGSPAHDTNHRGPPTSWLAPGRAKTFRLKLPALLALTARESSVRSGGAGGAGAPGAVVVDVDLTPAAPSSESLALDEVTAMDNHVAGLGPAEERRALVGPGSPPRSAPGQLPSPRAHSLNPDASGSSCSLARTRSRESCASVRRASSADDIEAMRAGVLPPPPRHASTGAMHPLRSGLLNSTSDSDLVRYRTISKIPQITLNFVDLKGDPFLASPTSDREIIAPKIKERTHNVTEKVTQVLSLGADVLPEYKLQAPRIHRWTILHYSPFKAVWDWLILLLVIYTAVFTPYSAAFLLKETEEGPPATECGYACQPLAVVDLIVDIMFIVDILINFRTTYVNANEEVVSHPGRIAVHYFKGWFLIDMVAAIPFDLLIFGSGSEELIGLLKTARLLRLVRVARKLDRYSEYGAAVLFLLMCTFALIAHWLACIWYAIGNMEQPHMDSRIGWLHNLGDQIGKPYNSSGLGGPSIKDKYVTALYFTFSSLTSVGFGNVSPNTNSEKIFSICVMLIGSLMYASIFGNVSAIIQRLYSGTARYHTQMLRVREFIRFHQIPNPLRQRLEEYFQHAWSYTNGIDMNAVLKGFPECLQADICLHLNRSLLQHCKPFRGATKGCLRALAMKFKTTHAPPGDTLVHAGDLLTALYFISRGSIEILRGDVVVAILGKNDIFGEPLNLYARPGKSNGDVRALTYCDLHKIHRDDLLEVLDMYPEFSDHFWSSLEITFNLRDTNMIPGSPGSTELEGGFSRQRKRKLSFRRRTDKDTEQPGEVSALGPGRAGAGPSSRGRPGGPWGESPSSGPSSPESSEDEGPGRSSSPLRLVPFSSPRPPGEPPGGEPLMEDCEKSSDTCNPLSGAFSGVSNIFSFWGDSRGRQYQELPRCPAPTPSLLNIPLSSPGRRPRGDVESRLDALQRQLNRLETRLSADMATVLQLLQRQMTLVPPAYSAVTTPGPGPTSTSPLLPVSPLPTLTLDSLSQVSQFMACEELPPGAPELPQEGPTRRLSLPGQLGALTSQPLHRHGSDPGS
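Further: peak tail current of the secondary pulse compared with the same well before compound.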

Structure (SMILES)	hERG current change (%, negative = inhibition) at 10uM [%]
O=[N+]([O-])c1ccc(-n2ccnc2)cc1	7.95
O=[N+]([O-])c1ncn(C23CC4CC(CC(C4)C2)C3)n1	-8.76
CCCOc1ccc(N2C(=O)CC(NCC#N)C2=O)cc1 (stereo not drawn)	2.57
CSCCC(NC(=O)c1ccccc1)C(=O)N(C)CC(=O)Nc1ccc(N2CCOCC2)cc1 (stereo not drawn)	5.72
Cc1ccc2[nH]c(=O)c(CN(Cc3ccco3)C(=O)CN3CCCC(C)C3)cc2c1 (stereo not drawn)	-57
O=C(Nc1ccc(Br)cn1)c1ccc2ccccc2c1	26.8
NS(=O)(=O)c1ccc(CCNC(=O)/C=C/c2ccc([N+](=O)[O-])cc2)cc1	-69.8
Cc1cc(C)c(C)c(S(=O)(=O)N2CCC(C(=O)NCCCN3CCCC3=O)CC2)c1C	-70
O=C(CN1CCC(N2CCCCC2)CC1)N1CCCc2ccccc21.O=C(O)C(=O)O	20.7
CCOC(=O)C1(CC2CCCCO2)CCN(Cc2nc(-c3cccs3)oc2C)CC1 (stereo not drawn)	-67.6
Cl.Clc1ccc(CNCCC2=CCCCC2)cc1	-40
CC1CCCN(CC(O)COC(c2ccccc2)c2ccccc2)C1 (stereo not drawn)	-65
COc1cc(/C=C(/NC(=O)c2ccccc2)C(=O)N2CCOCC2)c([N+](=O)[O-])cc1OC	-3.92
O=C1N(Cc2cccc(Cl)c2)C[C@@H]2C[C@@H](c3ccsc3)N3CCC[C@@]123	-60.1
COc1ccc(OCC(O)CN2CCN(CC(O)COc3ccc(OC)cc3)CC2)cc1 (stereo not drawn)	-47.5
CCNC(=O)c1c(NC(=O)c2cc(-c3cc(C)ccc3O)n[nH]2)sc2c1CCCC2	30.5
CN(C)CCCN(C(=O)c1ccc(S(=O)(=O)N(C)C)cc1)c1nc2ccc(F)cc2s1.Cl	-32.9
COc1ccc(CNC(=O)C(C)Sc2nc3ccccc3c(=O)n2CCCN2CCOCC2)cc1 (stereo not drawn)	-84.9
CCOc1ccc(/C=N/NC(=O)c2ccc(Cn3cc([N+](=O)[O-])cn3)o2)cc1	-31.4
CSc1ccc(CN2CCC(n3nccc3NC(=O)CCCc3ccccc3)CC2)cc1	-82.5
Cl.O=C(Nc1nnc(CCN2CCCCC2)s1)c1ccccc1	4.58
COc1cc(C2NCC(c3ccc(Cl)cc3Cl)c3c2[nH]c2ccccc32)cc(OC)c1OC.Cl (stereo not drawn)	7.58
O=C(O)c1cc(-c2ccc(Cl)cc2)n(-c2ccccc2)n1	30.3

Structure (SMILES)	hERG current change (%, negative = inhibition) at 10uM [%]
Cc1ccc(C)c(CN2CCC(CNC(=O)Nc3ccc(Br)cc3F)CC2)c1	-73.4
COc1ccc(C2SCC(C(=O)NCc3ccc(F)cc3)N2C(C)=O)cc1 (stereo not drawn)	-20.2
COC(=O)c1ccccc1NC(=O)C1CCN(C(=O)N2CCOc3ccccc32)CC1	-59.6
COc1ccccc1N1CCN(CCN(C(=O)C2CCCCC2)c2ccccn2)CC1.O=C(O)/C=C\C(=O)O	-27.4
COc1ccc(/C=C/C(=O)c2ccc[nH]2)c(OC)c1OC	-4.89
COC(=O)CSc1nnc(COc2ccc3ccccc3c2)o1	19
CCC1CCCCN1CCCNC(=O)c1ccc(/C=C2/Sc3ccccc3NC2=O)cc1 (stereo not drawn)	-76.9
COc1ccccc1N1CCN(C(=O)c2cccc(S(=O)(=O)N3CCCCCC3)c2)CC1	-77
Cc1ccc(S(=O)(=O)N2CCN(C(=O)c3ccco3)CC2)cc1	1.15
Cc1ccc(NC(=O)c2ccc(OCC3CCCO3)cc2)c(C)c1 (stereo not drawn)	-9.65
CCc1cc2c(N3CCN(C(=O)c4ccco4)CC3)ncnc2s1	-77.7
COc1ccc2cc(C#N)c(SCC(=O)N3CC(=O)Nc4ccccc43)nc2c1	14.9
COc1ccc(N2CCN(C(=O)COC(=O)CNC(=O)c3cccc(OC(F)F)c3)CC2)cc1	-43.7
CC(=O)N=c1c(C#N)cc2c(=O)n3ccccc3nc2n1CCCOC(C)C	-13.6
Nc1nonc1-n1nnc(C(=O)N/N=C/c2cccc(Cl)c2)c1-c1cccs1	3.81
CN(CC#CC(O)(c1ccccc1)c1ccccc1)C(C)(C)C	-69
S=c1[nH]nc(-c2ccccc2)n1/N=C/c1c[nH]c2ccccc12	12.1
CCOC(=O)N1CCN(S(=O)(=O)c2ccc(Cl)cc2)CC1	0.615
Cc1cccc2cc(CN(CCc3ccccc3)C(=O)N3CCOCC3)c3nnnn3c12	12.5
O=C(NCCCCc1ccccc1)C12CN(Cc3ccccc3)CC1C(c1ccc([N+](=O)[O-])cc1)=NO2 (stereo not drawn)	5.9
Cc1ccc(C(C#N)c2ccc3c(C(F)(F)F)cc(C(F)(F)F)nc3n2)cc1 (stereo not drawn)	11.1
CC(=O)c1ccc(NC(=O)CNCc2cccs2)cc1.O=C(O)C(=O)O	-0.848
CCOc1ccc(C2Oc3nc(SC)nnc3-c3ccccc3N2C(C)=O)cc1OC (stereo not drawn)	9.64

Structure (SMILES)	hERG current change (%, negative = inhibition) at 10uM [%]
CCNS(=O)(=O)c1ccc(CCC(=O)NCc2ccncc2)cc1	2.58
COc1cccc(C(=O)N2CCC(CCC(=O)Nc3cccc(C)c3)CC2)c1	-28.6
COC(=O)c1sc2ncn(-n3c(C)ccc3C)c(=O)c2c1C	19.7
NNc1n[nH]c(=S)n1N	15.2
C[C@H]1C(=O)N(C)CCN1Cc1cn(C)nc1-c1ccc(Oc2ccccc2)cc1	-4.92
C=CCn1c(C)cc(C(=O)COC(=O)c2ccc3c(c2)NC(=O)CS3)c1C	4.69
Cc1ccc(-n2nc(C(=O)O)cc2-c2ccc(Cl)cc2)cc1	24.9
CCOC(=O)c1[nH]c2ccccc2c1N=CN(C)C	-28.9
CCOc1cc(CN2CCN(c3cccc(C(F)(F)F)c3)CC2)ccc1O	-73
Cc1ccc2c(c1)cc(CN(Cc1ccc3c(c1)OCO3)C(=O)c1cnccn1)c1nnnn12	-45.7
COc1ccc(C(=O)Nc2ccc(NC(=O)c3ccccc3)cc2)cc1S(=O)(=O)N1CCOCC1	16.6
O=C(CCN1c2ccccc2Sc2ccccc21)OCC(=O)N1CCN(C(=O)c2ccco2)CC1	-66
COc1ccc(-n2c(SCC(=O)Nc3cccc(C(=O)O)c3)nnc2-c2ccco2)cc1	17.7
COC(=O)c1cc(=O)n(Cc2cccs2)c(=Nc2ccccc2)s1	-0.229
COC(=O)c1ccccc1S(=O)(=O)N1CCC(C(=O)OCc2ccc([N+](=O)[O-])cc2)CC1	-57.1
O=C1[C@@H]2CSCN2C(=O)CN1CCc1cccc(F)c1	-20.9
O=C(COc1ccc(/C=N/NC(=O)C(=O)N2CCCCC2)cc1)Nc1ccccc1Cl	15.9
COC(=O)c1c(S(=O)(=O)NCc2ccccc2)sc(C(=O)O)c1C	6.81
CCOC(=O)N1CCN(C(=O)c2ccc(CNS(=O)(=O)c3ccc(OC)cc3)cc2)CC1	-4.84
Cc1ccc(C)c2c(SC(C)C(=O)NCc3ccco3)nc(-c3ccccc3)nc12 (stereo not drawn)	-64.7
C#CCOc1ccc(/C=C2/C(=O)ON=C2C)cc1Cl	10.9
O=C(NCCN1CCN(c2cccc(Cl)c2)CC1)Nc1ccccc1	-35.1
COc1ccc(/C(O)=C/C(=O)C(=O)Nc2c(C)n(C)n(-c3ccccc3)c2=O)cc1	8.01

Structure (SMILES)	hERG current change (%, negative = inhibition) at 10uM [%]
Cc1cccc(N2CCN(C(=O)COc3ccc4c(C)cc(=O)oc4c3C)CC2)c1C	13.6
CCSc1sccc1C1C(C#N)=C(N)N(c2cccnc2)C2=C1C(=O)CC(C)(C)C2 (stereo not drawn)	-50.4
CCN(CCO)c1nc(N2CCCCC2)c2cnn(C)c2n1	3.12
Cl.O=C1CC2(CCCC2)CC(=O)N1CCCCN1CCN(c2ncccn2)CC1	-35.9
COc1ccc2nc(NC(C)=O)sc2c1	-4.83
O=C(OCC1CC(c2ccccc2)=NO1)c1ccc(Cl)cc1 (stereo not drawn)	18.6
CCC1Nc2ncnc(N3CCN(c4ccccn4)CC3)c2N(Cc2ccc(Cl)cc2)C1=O.O=C(O)C(F)(F)F (stereo not drawn)	-73.8
CCCC(C)C(=O)Nc1nc(C)c(-c2csc(Nc3ccccc3OC)n2)s1 (stereo not drawn)	14.5
Cc1cc(C)nc(N(C#N)CC(=O)c2ccccc2)n1	-42.9
Cc1ccsc1/C=N/NC(=O)CNC(=O)c1ccc(S(=O)(=O)N2CCOCC2)cc1	2.86
COCc1ccc(C(=O)N2CCCC(C(=O)c3cccc(C(F)(F)F)c3)C2)o1 (stereo not drawn)	-0.276
O=C(CN1CCN(c2ccc(C(F)(F)F)cn2)CC1)Nc1ccc2c(c1)OCO2	-14
CS(=O)(=O)c1ccc(-c2cccc(NC(=O)c3ccc(Br)o3)c2)nn1	3.74
CCN(CC)S(=O)(=O)c1ccc2c(c1)c(=O)c(C(=O)NCCCN(C)c1ccccc1)cn2C	-12.2
CN1C[C@@H]2C(c3ccc(Cl)nc3)C3(c4ccccc4)CC2(C3)[C@H]1c1ccccc1 (stereo partly drawn)	-43.1
Cc1cc(C)nc(/N=C(\N)Nc2ccc([N+](=O)[O-])cc2)n1	-25
N#C/C(=C(/O)c1ccc(Cl)cc1)c1nc2ccccc2[nH]1	7.3
CCCCCCc1ccc(N2C[C@H](CCCCC)[C@@H](CC(=O)NCc3ccc(OC)cc3)C2=O)cc1	-16.6
CCCCCCn1c(SCCC)nc2c1c(=O)[nH]c(=O)n2C	-9.85
CN1CCC(O)(c2ccccc2)C(C(=O)c2ccccc2)C1 (stereo not drawn)	-2.34
COc1ccc(-c2c[n+]3c(n2-c2ccccc2)SCC3)cc1.[Br-]	-45.7
